Compound activity as filed in PubChem BioAssay.
The entries come from a sample that favours hits as a whole.
RmlC RmlD mix: RmlC/RmlD inhibition, mixture screen | RmlC/RmlD coupled enzyme inhibition, 384-well mixture HTS | inhibition, % at 5.5 µM | 110,000 tested, 0.39% active | AID 1532; in the data active = inhibition above about 30%, passing the limit was not always enough; inconclusive = no clear call, values can overlap the other calls
HIV RNase H inh-1: inhibitors of HIV-1 reverse transcriptase RNase H. P04585. RT-RNase H RNA/DNA duplex cleavage, fluorescence. inhibition, % at 10 µM. 65,000 tested, 1.9% active. AID 565; in the data active = inhibition above about 50%
HIV RNase H inh-2: confirmation of HIV-1 reverse transcriptase RNase H inhibitors | shares compounds with HIV RNase H inh-1 | inhibition, % at 10 µM | AID 651 | 1,000 tested, 39% active | Recombinant RT RNase H, fluorescent RNA/DNA duplex cleavage; in the data active = inhibition above about 48%; inconclusive = no clear call, values can overlap the other calls
Of the large screens only hits and unclear results are named; the others gave an inactive call (follow-up assays come after a bar, where shown).

O=C(Nc1nnc(C2CC2)o1)c1ccc(S(=O)(=O)N2CCCc3ccccc32)cc1	none (no result: RmlC RmlD mix)
O=C(O)c1ccccc1S(=O)(=O)Cc1ccccc1	HIV RNase H inh-1 71 | HIV RNase H inh-2 inactive
COc1cccc(-c2cc(C(=O)Nc3ccc(OC)c(OC)c3)no2)c1	none
C=C(C)C(=O)Nc1cccc(C2=NOC3(C2)C[C@H](C(N)=O)N(C(=O)COc2ccc(Cl)cc2)C3)c1 (some centres not stated)	none (no result: HIV RNase H inh-1)
Oc1c(Cl)cc(Cl)c2c1NCCC2	HIV RNase H inh-1 80 (no result: RmlC RmlD mix) | HIV RNase H inh-2 inactive
CCCCNC(=O)Cc1coc2ccc3ccccc3c12	none (no result: HIV RNase H inh-1)
N#CC1=C(N)SC2(CCCCC2)SC1c1ccccc1 (configuration not stated)	HIV RNase H inh-1 59 | HIV RNase H inh-2 inactive
CCN1CCN(C(=O)c2ccc3c(=O)n(CCC4=CCCCC4)c(=O)[nH]c3c2)CC1	none
CCOc1ccccc1C(=O)Nc1ccc(-c2nnc(-c3ccc(C)cc3)o2)cc1	none (no result: RmlC RmlD mix)
CC1(O)c2ccccc2C(=O)N1Cc1ccccc1 (configuration not stated)	none
S=C(N=Nc1ccccc1)NNc1ccccc1	HIV RNase H inh-1 69 | HIV RNase H inh-2 inactive
CCOc1ccccc1C1C(C#N)=C(N)SC(N)=C1C#N	none (no result: RmlC RmlD mix)
CCOC(=O)c1c(NC(=O)c2nn(CC)cc2Br)sc(C)c1C	HIV RNase H inh-1 94 | HIV RNase H inh-2 inactive
CCOc1ccccc1-c1nc(-c2ccc(NC(=O)Cc3ccc(OC)cc3)cc2)no1	HIV RNase H inh-1 64 | HIV RNase H inh-2 inconclusive
CN1C(=O)c2ccc(N(C)C)cc2C1=O	none
Cc1ccc2nc(NC(=O)CN(C)S(=O)(=O)c3cccc4nsnc34)sc2c1	HIV RNase H inh-1 51 | HIV RNase H inh-2 inactive
CCOC(=O)c1sc(=S)n(CC)c1N	none
COc1ccc(C=O)cc1CSc1nnc(COc2cccc3cccnc23)o1	none (no result: HIV RNase H inh-1)
CC(=O)Nc1sc2c(c1C(c1ccccc1Cl)N1CCN(CCO)CC1)CCCC2 (configuration not stated)	none (no result: HIV RNase H inh-1)
CCOc1ccccc1-c1nc(-c2ccc(NC(=O)c3ccc(Br)o3)cc2)no1	none
Cc1cccn2c(=O)c3cc(C(=O)NCc4ccccc4)c(=N)n(CCCN4CCOCC4)c3nc12	none (no result: RmlC RmlD mix)
Cc1nc2ccc(-c3nc4ccccc4o3)cc2[nH]1	none (no result: HIV RNase H inh-1)
CC1=Nn2c(nnc2-c2n[nH]c3c2CCC3)SC1	none
Cc1ccc(-c2cc(C(=O)NC3=NCCS3)c3cc(Br)ccc3n2)o1	HIV RNase H inh-1 95 | HIV RNase H inh-2 80
CCOC(=O)c1sc(NC(=O)CSc2nc(C)cc(C)n2)c(C#N)c1C	none (no result: HIV RNase H inh-1)
COc1cccc(SCc2noc(C(=O)NCCN(C)C)c2C(=O)NCCN(C)C)c1	none (no result: HIV RNase H inh-1)
N#CC1=C(N)SC(N)=C(C#N)C1c1ccc(C(F)(F)F)cc1	HIV RNase H inh-1 61 | HIV RNase H inh-2 inactive
Cc1cccn2c(=O)c3cc(C(N)=S)c(=N)n(CCCOC(C)C)c3nc12	HIV RNase H inh-1 68.6 | HIV RNase H inh-2 inactive
COC(=O)c1oc2ccc(Br)cc2c1NC(=O)c1ccccc1	RmlC RmlD mix inconclusive, HIV RNase H inh-1 59 | HIV RNase H inh-2 76
CC(C)(C)C1=Nn2c(nnc2-c2n[nH]c3c2CCC3)SC1	HIV RNase H inh-1 53 | HIV RNase H inh-2 inactive
CCn1c(N)c(C(N)=O)sc1=S	HIV RNase H inh-1 70 | HIV RNase H inh-2 inactive
CCc1ccc(C2C(C#N)=C(N)SC(N)=C2C#N)cc1	HIV RNase H inh-1 70 | HIV RNase H inh-2 inactive
Cc1ccc(NC(=O)c2ccc(Cn3cc(Br)cn3)o2)cc1	none (no result: HIV RNase H inh-1)
CCOc1ccc(C2C(C#N)=C(N)SC(N)=C2C#N)cc1OC	HIV RNase H inh-1 69 | HIV RNase H inh-2 inactive
CC(C)c1c(C#N)c(N)nc(SCC(=O)c2cc3ccccc3oc2=O)c1C#N	HIV RNase H inh-1 75 | HIV RNase H inh-2 inactive
Cc1ccc(CNC(=O)c2cc3c(=O)n4cccc(C)c4nc3n(CC3CCCO3)c2=N)cc1 (configuration not stated)	none (no result: RmlC RmlD mix)
COc1ccc(NC(=O)CSc2nnc(CCC(=O)Nc3ccc(C)c(Cl)c3)n2C)cc1	none (no result: HIV RNase H inh-1)
CCOC(=O)c1sc(NC(=O)CSc2nc(-c3ccco3)cc(C(F)(F)F)n2)c(C#N)c1C	HIV RNase H inh-1 76 | HIV RNase H inh-2 inconclusive
Cc1ccc(NCCC(=O)c2ccc(Br)cc2)cc1	none (no result: HIV RNase H inh-1)
O=C1O[C@@H]([C@H](O)CO)C(O)=C1O	none (no result: HIV RNase H inh-1)
COc1ccc(-n2c(N)c(C(=O)NCc3ccco3)sc2=S)cc1	none (no result: HIV RNase H inh-1)
CC1(C)CC(=O)C2=C(C1)OC(N)=C(C#N)C2C#Cc1ccccc1 (configuration not stated)	HIV RNase H inh-1 60 | HIV RNase H inh-2 inactive
COc1cccc(-c2ccc(-c3noc(-c4ccccc4F)n3)c(OC)n2)c1	none
Cc1cc(C(=O)O)c2ccccc2n1	none (no result: HIV RNase H inh-1)
Cc1nc(-c2cccc(S(=O)(=O)N3CC(C)OC(C)C3)c2)cs1 (configuration not stated)	none
CC1(O)c2ccccc2C(=O)N1CCc1ccccc1F (configuration not stated)	HIV RNase H inh-1 89 | HIV RNase H inh-2 inactive
N#CC1=C(N)SC(N)=C(C#N)C1c1c(Cl)cccc1Cl	none
Cc1ccc(CSc2nnc(-c3ccncc3)n2CC2CCCO2)cc1 (configuration not stated)	none (no result: HIV RNase H inh-1)
CCc1c(C)sc(NC(=O)c2cc(C)no2)c1C#N	HIV RNase H inh-1 60 | HIV RNase H inh-2 inactive
CCC(C)NS(=O)(=O)c1ccc(-c2csnn2)s1 (configuration not stated)	none (no result: HIV RNase H inh-1)
CSc1nc(C)cc(OCCNS(=O)(=O)c2ccc(C)cc2)n1	none (no result: HIV RNase H inh-1)
CN(C)c1ccc(NC(=O)Cn2cc3c(n2)CCCC3)cc1	none
CC(=O)n1cc([C@H]2C=C(C(=O)N3CCOCC3)O[C@@H](OCCCCO)C2)c2ccccc21	none (no result: HIV RNase H inh-1)
CCO[C@H]1OC(C(=O)NCc2ccccc2)=C[C@@H](c2cn(C(C)=O)c3ccccc23)[C@@H]1CCCO	none (no result: HIV RNase H inh-1)
N#CC1=C(N)SC(N)=C(C#N)C1CCc1ccccc1	HIV RNase H inh-1 72 | HIV RNase H inh-2 inactive
COc1ccc(NC(=O)CC2Sc3ncnn3C2=O)cc1 (configuration not stated)	none
COCCCN=C(c1ccco1)n1c(=S)nc(-c2ccco2)n(CCCOC)c1=S	HIV RNase H inh-1 63 | HIV RNase H inh-2 inactive
Cc1cc(C)c(C)c(S(=O)(=O)NCc2ccc(C(=O)N3CCCCC3)cc2)c1C	none (no result: HIV RNase H inh-1)
N#Cc1c(NC(=O)c2ccc(Cn3cc(Br)cn3)o2)sc2c1CCCCCC2	HIV RNase H inh-1 88 | HIV RNase H inh-2 62
COc1ccc(C2C=C(c3ccc(Cl)cc3)Nc3nc(NC(C)=O)nn32)cc1 (configuration not stated)	HIV RNase H inh-1 56.3 (no result: RmlC RmlD mix) | HIV RNase H inh-2 inactive
CC(C)CCNC(=O)c1onc(CSc2ccccn2)c1C(=O)NCCC(C)C	none (no result: HIV RNase H inh-1)
CC1(C2(O)CC(c3ccccc3)ON2)CCCCC1 (configuration not stated)	none
N#CC1=C(N)Oc2cc(Nc3ccccc3)ccc2C1c1ccncc1 (configuration not stated)	none (no result: HIV RNase H inh-1)
C=C1c2ccccc2S(=O)(=O)N(Cc2ccccc2)C1COCc1ccccc1 (configuration not stated)	none (no result: HIV RNase H inh-1)
O=C(Nc1cccc(C(F)(F)F)c1)N1CCC(c2nc(-c3ccc(F)cc3)no2)CC1	HIV RNase H inh-1 67 | HIV RNase H inh-2 inactive
CC(=O)Nc1c(C(=O)O)oc2ccc(Cl)cc12	none (no result: RmlC RmlD mix)
COc1ccccc1N1C(=O)CC(Sc2ncccc2C(=O)O)C1=O (configuration not stated)	none
O=c1c2ccccc2nc(N2CCCC2)n1-c1ccccc1	none (no result: HIV RNase H inh-1)
c1ccc(Cc2cc(-c3ccccc3)on2)cc1	none (no result: HIV RNase H inh-1)
CC(C)c1cc(NCCN2CCOCC2)n2c(nc3ccccc32)c1C#N	none (no result: RmlC RmlD mix)
